The nature of assay [1]: qHTS to identify inhibitors of the type 1 interferon - major histocompatibility complex class I in skeletal muscle: primary screen against the NCATS Mechanism Interrogation Plate v5.0 (MIPE) Libary (AID 1347411). Note: nearly all actives have a fitted effect of over 65% in size. Put shortly: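 Luminescence from HiBiT-tagged endogenous HLA-B*08:01 served as the MHC class I read-out. CRISPR-engineered C25cl48 human myoblasts received 4.0 ng/ml IFN-beta plus compound for 24 hrs, with an 11-point, 1:3 series topping at 46 uM final.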
On the technique in general: qHTS replaces the single test concentration by a dilution series.

Assay [2] is described as follows: Cytotoxicity counterscreen for inhibitors of SARS-CoV-2 cell entry (AID 1645845; calls by dose curve; note: nearly all actives have a fitted effect of over 50% in size). The conditions noted are these: outcome: dose series up to 57.1 µM unless noted. A digest of the protocol: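 HEK293-ACE2 cells (Expi293F stably expressing human ACE2) seeded overnight, then compound for 1 h plus 48 h at 37C. Viability as ATP content by luminescence; normalized to wells with cells and media-only wells.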

Assay [3] concerns the target Endonuclease 4 (Escherichia coli (strain K12)) (UniProt P0A6C1). Nature of the assay: Counterscreen for APE1 Inhibitors: qHTS Validation Assay for Inhibitors of Endonuclease IV (AID 1708). A digest of the protocol:
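E. coli EndoIV at 2 nM final, preincubated 15 min at room temperature with compound, then 50 nM TAMRA/BHQ-2 THF abasic-site duplex added. Buffer: 50 mM Tris-HCl pH 7.5, 50 mM NaCl, 2 mM MgCl2, 1 mM DTT, 0.01% Tween-20. Kinetic fluorescence increase, third minus first read.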

Assay [4] in a line: qHTS for differential inhibitors of proliferation of Plasmodium falciparum line D10 (AID 1877).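 Note: parasites grown with compound for 72 h before DNA staining.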 Note: potency is the fitted concentration of half-maximal effect.
A short description of assay [5]: Quantitative high throughput screen for delayed death inhibitors of the malarial parasite plastid, 96 hour incubation (AID 488745). Note: nearly all actives have a fitted effect of over 70% in size. Note: potency is the fitted concentration of half-maximal effect. Put shortly:
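Infected erythrocytes were added to compound in Albumax-supplemented RPMI 1640 at 0.1% parasitemia and 2% hematocrit (final), incubated 96 h at 37 C under 5% CO2, then luciferase reagent was added and luminescence measured.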

Assay [6] addresses Voltage-gated inwardly rectifying potassium channel KCNH2 (Homo sapiens) (UniProt Q12809). Nature of the assay: qHTS Assay for Small Molecule Inhibitors of the Human hERG Channel Activity (AID 588834).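 Note: lower thallium flux fluorescence means stronger hERG block; nearly all actives have a fitted effect of over 50% in size.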 Note: potency is the fitted concentration of half-maximal effect. Put shortly:
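U2OS cells transduced with hERG via BacMam (MOI ~100), plated 2000/well, loaded with FluxOR thallium dye, compound ~10 min, then stimulation buffer; fluorescence decrease read kinetically; AC50 from Hill fits.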

Assay [7] can be described thus: qHTS for differential inhibitors of proliferation of Plasmodium falciparum line 3D7 (AID 1876). Note: potency is the fitted concentration of half-maximal effect.
A short description of assay [8]: qHTS for differential inhibitors of proliferation of Plasmodium falciparum line HB3 (AID 1886).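 Note: parasites grown with compound for 72 h before SYBR Green readout.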 Note: potency is the fitted concentration of half-maximal effect. The conditions noted are these: Potency: Plasmodium falciparum HB3 proliferation inhibition.
Assay [9] deals with Ferritin light chain (Equus caballus) (UniProt P02791). Nature of the assay: qHTS Validation Assay for Identification of Novel General Anesthetics (AID 2323). Note: series mostly up to about 77 µM. A digest of the protocol: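 Competitive displacement of profluorescent 1-aminoanthracene (1-AMA, 50% saturated solution in PBS) from 10 uM horse-spleen apoferritin. Compounds incubated 10 min at room temperature; fluorescence read at 380 nm excitation/535 nm emission, normalized to free 1-AMA and complex, fitted with four-parameter Hill equation.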
Sequence of Ferritin light chain (Equus caballus) (P02791 2-175 limits assumed): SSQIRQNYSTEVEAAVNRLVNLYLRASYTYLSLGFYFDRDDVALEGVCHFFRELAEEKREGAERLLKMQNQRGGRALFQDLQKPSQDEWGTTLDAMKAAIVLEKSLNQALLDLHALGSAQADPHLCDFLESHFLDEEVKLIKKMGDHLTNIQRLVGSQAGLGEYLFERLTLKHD

Assay [10] can be described thus: qHTS for differential inhibitors of proliferation of Plasmodium falciparum line W2 (AID 1883).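 Note: parasites grown with compound for 72 h before lysis and staining.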 Note: potency is the fitted concentration of half-maximal effect. The conditions noted are these: Potency: Plasmodium falciparum W2 proliferation inhibition.

Records with an inconclusive call do not appear. Activity calls are given as the source filed them. Unless noted, calls come from the whole dose curve; as a rule, active = well fitted curve in the direction sought with a large enough effect; inconclusive = small, poorly fitted or top-dose-only effect, or another doubt; inactive = no such curve, though single readings can be large; an effect the other way counts as inactive or inconclusive.

Sequence of Voltage-gated inwardly rectifying potassium channel KCNH2 (Homo sapiens) (Q12809 whole entry, looked up): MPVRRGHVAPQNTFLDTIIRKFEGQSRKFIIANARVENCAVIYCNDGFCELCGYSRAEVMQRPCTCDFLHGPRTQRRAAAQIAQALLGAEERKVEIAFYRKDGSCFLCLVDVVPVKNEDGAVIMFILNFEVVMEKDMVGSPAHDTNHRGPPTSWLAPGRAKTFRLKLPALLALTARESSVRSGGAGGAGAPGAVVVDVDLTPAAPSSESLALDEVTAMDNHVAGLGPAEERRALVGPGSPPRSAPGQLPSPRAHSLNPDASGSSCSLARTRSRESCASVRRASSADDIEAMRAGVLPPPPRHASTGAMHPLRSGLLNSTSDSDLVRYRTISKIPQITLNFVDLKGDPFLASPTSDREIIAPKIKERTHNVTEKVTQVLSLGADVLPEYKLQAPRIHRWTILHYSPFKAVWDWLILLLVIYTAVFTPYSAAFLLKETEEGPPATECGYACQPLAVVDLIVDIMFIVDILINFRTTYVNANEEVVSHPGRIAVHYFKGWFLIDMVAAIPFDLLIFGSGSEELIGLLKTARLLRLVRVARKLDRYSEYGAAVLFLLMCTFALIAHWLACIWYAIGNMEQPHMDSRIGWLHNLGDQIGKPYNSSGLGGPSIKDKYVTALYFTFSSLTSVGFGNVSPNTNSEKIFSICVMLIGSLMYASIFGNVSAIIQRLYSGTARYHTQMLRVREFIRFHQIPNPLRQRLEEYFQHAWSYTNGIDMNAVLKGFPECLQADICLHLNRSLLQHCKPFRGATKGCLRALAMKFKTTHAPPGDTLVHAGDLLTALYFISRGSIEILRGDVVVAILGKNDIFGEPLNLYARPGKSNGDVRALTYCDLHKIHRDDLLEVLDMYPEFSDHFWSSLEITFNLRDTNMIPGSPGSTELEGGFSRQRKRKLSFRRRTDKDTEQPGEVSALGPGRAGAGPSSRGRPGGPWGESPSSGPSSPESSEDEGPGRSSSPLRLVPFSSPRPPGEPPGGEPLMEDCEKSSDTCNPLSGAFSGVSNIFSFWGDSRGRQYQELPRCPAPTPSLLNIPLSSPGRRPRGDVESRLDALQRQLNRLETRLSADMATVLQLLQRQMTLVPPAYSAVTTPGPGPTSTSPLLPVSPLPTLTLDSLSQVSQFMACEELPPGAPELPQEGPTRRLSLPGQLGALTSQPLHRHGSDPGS

For `CC(C)(NC(=O)O[C@@H]1CN2CCC1CC2)c1csc(-c2ccc(F)cc2)n1`, the Potency result in [1] and in [2] was “inactive” in each case.

With `C=C[C@H]1CN2CCC1C[C@@H]2[C@@H](O)c1ccnc2ccccc12` (stereo partly specified), the Potency result in assay [1] and in assay [2] was “inactive” in each case.

As to `C/C1=C/C[C@@H](/C(C)=C/c2csc(C)n2)OC(=O)C[C@H](O)C(C)(C)C(=O)[C@H](C)[C@@H](O)[C@@H](C)CCC1`, in [2], the Potency entry was “inactive”.

For `N#CC(=Cc1ccc(O)c(O)c1)C(N)=S`, the Potency result in assay [3], in [4], in assay [5] and in [6] was “inactive” throughout.

For the compound `Oc1ccc2c3c1O[C@H]1[C@@H](O)CC[C@@]4(O)C(C2)N(CC2CCC2)CCC314` (stereo partly specified), the Potency result in assay [3], in assay [7], in [4], in [8] and in assay [9] was “inactive” in each case. The Potency in [6] was 5.01 µM (active).

As for `C[C@H]1C2Cc3ccc(O)cc3[C@]1(C)CCN2CC1CC1`, the Potency result in assay [3], in assay [7], in assay [4], in assay [8], in assay [9] and in assay [5] was “inactive” in each case. The Potency result in assay [6] is “inactive”. Moreover, the Potency in [10] was 2.82 µM (active).

As to `C#CCN(C)C(C)Cc1ccccc1` (stereo unspecified), the Potency entry in assay [3], in assay [7], in assay [4], in [10], in [8] and in assay [5] was “inactive” in each case. The Potency entry in assay [6] is “inactive”.

As to `NNCc1cccc(O)c1`, the Potency entry in assay [3], in assay [9] and in [6] was “inactive” in each case. The Potency is 12.6 µM (active) in assay [7], 14.1 µM (active) in [4], 12.6 µM (active) in assay [10] and 14.1 µM (active) in assay [8].

Take `CC(C)(O)C1C2OC(=O)C1[C@]1(O)C[C@H]3O[C@]34C(=O)O[C@H]2[C@]14C` (stereo partly specified) (tested in a mixture with another compound): the Potency result in [7], in assay [4], in assay [10], in assay [8], in assay [9] and in [5] was “inactive” each time.

On to `C[C@H]1OC[C@@H](C[N+](C)(C)C)O1`, for which the Potency entry in assay [3], in [7], in [4], in assay [10], in assay [8] and in assay [9] was “inactive” each time. In addition, the Potency result in assay [5] and in assay [6] was “inactive” in each case.

Regarding `CC[C@@H](CO)NC(=O)[C@H]1C=C2c3cccc4c3c(cn4C)C[C@H]2N(C)C1`, the Potency result in assay [3], in assay [9] and in assay [6] was “inactive” throughout.

Consider `CCCN(CCC)C(=O)Cc1c(-c2ccc(Cl)cc2)nc2c(Cl)cc(Cl)cn12`, for which the Potency result in assay [3], in assay [8], in assay [5] and in [6] was “inactive” throughout.

For the compound `CN1CCC23CCCC[C@H]2C1Cc1ccc(O)cc13` (stereo partly specified), the Potency entry in [7], in assay [4], in assay [8], in assay [9] and in assay [5] was “inactive” each time. The Potency in assay [10] was 1.58 µM (active).

Take `COc1cc(C=C(C#N)C#N)cc(O)c1O`: the Potency result in assay [3], in [9], in assay [5] and in assay [6] was “inactive” in each case. Besides, the Potency in assay [10] was 10 µM (active).

Regarding `CCCN1CCC[C@@H]2Cc3n[nH]cc3C[C@H]21`, the Potency entry in assay [3], in assay [7], in assay [4], in assay [8], in assay [9] and in [5] was “inactive” each time.

Turning to `CCNC(=O)[C@H]1O[C@@H](n2cnc3c(N)ncnc32)[C@H](O)[C@H]1O`, the Potency result in assay [3], in [7], in assay [4], in [10], in assay [8] and in [9] was “inactive” throughout. The Potency entry in assay [5] and in assay [6] was “inactive” throughout.

Regarding `CCCC[N+]1(C)C2CC(OC(=O)C(CO)c3ccccc3)CC1C1OC12` (stereo unspecified), the Potency result in [3], in assay [4], in assay [8], in assay [9], in assay [5] and in assay [6] was “inactive” in each case.

Turning to `COc1ccc2c3c1O[C@H]1C(=O)CC[C@@]4(O)C(C2)N(CC2CC2)CCC314` (stereo partly specified), the Potency result in assay [3], in assay [7], in [4], in assay [8], in assay [9] and in [5] was “inactive” each time. Moreover, in [10], the Potency is 11.2 µM (active).

Turning to `CCC(CO)NC(=O)[C@@H]1C=C2c3cccc4[nH]cc(c34)C[C@H]2N(C)C1` (stereo partly specified), the values for the Potency in [7], in [10] and in [8] were 14.1 µM (active), 12.6 µM (active) and 10 µM (active), respectively. Also, the Potency entry in [9] and in assay [6] was “inactive” each time.

For the compound `CCN(CC)C(=O)N[C@@H]1C[C@@H]2c3cccc4[nH]cc(c34)C[C@H]2N(C)C1`, the Potency in assay [7] was 0.398 µM (active); in assay [10], 0.891 µM (active); in assay [8], 0.891 µM (active); in assay [5], 1.17 µM (active). Besides, the Potency result in assay [9] is “inactive”.

These data come from PubChem BioAssay (NCATS).
